From PubChem
In the library only some 6.7% were active in any assay of this set; here they are far more common.
Pf Dd2 inh: blocks growth of Plasmodium falciparum Dd2 parasites. P. falciparum Dd2 growth, SYBR Green, 72 h; hits give low values. activity change, % at 10 µM. actives 2.3% (n = 94,000). AID 1159554; in the data active = activity change below about -80%; inconclusive = no clear call, values can overlap the other calls
T cruzi growth-1: inhibitors of T. cruzi proliferation | T. cruzi beta-gal in NIH3T3, GalScreen luminescence, 90 h | inhibition, % at 8.34 µM | actives 5.9% (n = 77,000) | AID 624255;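 active = mean inhibition above about 93%, with at least 55% of replicates each passing it, limit read from the data, passing the limit was not always enough; inconclusive = only one of those two conditions holds; inactive = neither condition holds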
C diff HTS: inhibitors of Clostridium difficile growth | growth activity, negative = inhibition, % at 16 µg/mL (by protocol) | actives 0.25% (n = 86,000) | Clostridium difficile clinical isolate growth, OD600, 24 h; hits give low values;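 active = mean growth activity at or below -80% and every replicate also at or below -80%; inconclusive = mean at or below -80% but some replicate above -80%; inactive = mean growth activity above -80%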
T cruzi growth-2: blocks T. cruzi growth in NIH3T3 host cells; shares compounds with T cruzi growth-1; T. cruzi beta-gal in NIH3T3, GalScreen luminescence, 90 h; inhibition, % at 8.35 µM; actives 72% (n = 5,600); AID 651739;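 active = mean replicate inhibition above about 95% and at least 55% of replicates individually reaching it, limit read from the data; inconclusive = only one of the two criteria is met; inactive = neither criterion is met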
T cruzi growth-3: blocks T. cruzi growth in NIH3T3 host cells. shares compounds with T cruzi growth-1. T. cruzi beta-gal in NIH3T3, GalScreen luminescence, 90 h. inhibition, % at 2.09 µM. actives 21% (n = 5,600). AID 651740;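 active = mean inhibition above about 95%, with at least 55% of replicates also reaching it, limit read from the data; inconclusive = meets just one of the two conditions; inactive = meets neither condition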
3T3 cytotox: cytotoxicity in mouse NIH/3T3 fibroblasts | shares compounds with T cruzi growth-1 | NIH/3T3 viability, CellTiter-Glo ATP luminescence, 90 h | cytotoxicity (signal decrease), % at 8.35 µM | actives 14% (n = 5,600) | AID 651742;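 active = mean signal decrease across replicates above about 35% based on untreated-well scatter, with enough replicates individually passing, limit read from the data; inconclusive = no rule stated though some were filed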
3T3 cytotox 2: NIH/3T3 (mouse) viability loss. shares compounds with T cruzi growth-1. AID 651744. NIH/3T3 viability, CellTiter-Glo ATP luminescence, 90 h. actives 56% (n = 5,600). inhibition, % at 24.9 µM;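 active = mean loss of cell viability signal at or above a set limit, and enough replicates individually reaching it; inconclusive = meets only the mean limit or only the replicate share; inactive = meets neither condition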
Hits are given with their value.

How did COc1ccc(S(=O)(=O)N2CC[C@@H]3[C@@H](CO)Nc4ccc(-c5ccccc5F)cc4[C@@H]32)cc1 do in these assays?
Pf Dd2 inh: inactive; T cruzi growth-1: inactive; C diff HTS: inactive

How did COc1ccc2c3c(n(C)c2c1)[C@H](CO)N(C(=O)Nc1ccc(F)cc1)CC31CN(S(=O)(=O)c2cccc(F)c2)C1 do in these assays?
Pf Dd2 inh: inactive; C diff HTS: inactive

What do the screens show for `COc1ccc(S(=O)(=O)Nc2ccc3c(c2)C(=O)N([C@@H](C)CO)C[C@H](C)[C@@H](CN(C)Cc2ccc(C(=O)Nc4ccccc4N)cc2)O3)cc1`?
Pf Dd2 inh: inactive; T cruzi growth-1: inactive; C diff HTS: inactive

What do the screens show for `C[C@@H]1CCCCO[C@@H](CN(C)Cc2ccncc2)[C@@H](C)CN([C@H](C)CO)C(=O)c2cc(NC(=O)C3CCCCC3)ccc2O1`?
T cruzi growth-1: inactive; C diff HTS: inactive

What do the screens show for `C[C@H](CO)N1C[C@H](C)[C@@H](CN(C)S(=O)(=O)c2cn(C)cn2)Oc2ccc(NC(=O)Nc3ccc(F)cc3)cc2CC1=O`?
Pf Dd2 inh: inactive; T cruzi growth-1: inactive

How did C[C@H](CO)N1C[C@H](C)[C@@H](CN(C)S(=O)(=O)c2ccc(Cl)cc2)Oc2ccc(NC(=O)CCN3CCOCC3)cc2CC1=O do in these assays?
Pf Dd2 inh: inactive; T cruzi growth-1: inactive; C diff HTS: inactive

What do the screens show for `C[C@@H]1CN([C@H](C)CO)C(=O)c2cc(NC(=O)C3CC3)ccc2O[C@@H]1CN(C)CC1CCCCC1`?
Pf Dd2 inh: inactive; T cruzi growth-1: inactive; C diff HTS: inactive

Results for C[C@@H]1CCCCO[C@H](CN(C)C(=O)Nc2ccc(F)cc2)[C@@H](C)CN([C@H](C)CO)C(=O)c2cc(NS(=O)(=O)c3cccs3)ccc2O1 ?
Pf Dd2 inh: inactive; T cruzi growth-1: inactive; C diff HTS: inactive

How did C[C@@H]1CCCCO[C@H](CN(C)S(=O)(=O)c2ccc(Cl)cc2)[C@@H](C)CN([C@H](C)CO)C(=O)c2cc(NC(=O)Nc3ccc(C(F)(F)F)cc3)ccc2O1 do in these assays?
Pf Dd2 inh: inactive; T cruzi growth-1: 112; C diff HTS: inactive; T cruzi growth-2: 102; T cruzi growth-3: 108; 3T3 cytotox: inactive; 3T3 cytotox 2: 31

Results for C/C=C/c1ccc2c(c1)O[C@H](CN(C)Cc1ccncc1)[C@@H](C)CN([C@H](C)CO)S2(=O)=O ?
Pf Dd2 inh: inactive; T cruzi growth-1: 108; C diff HTS: inactive; T cruzi growth-2: 97; T cruzi growth-3: inconclusive; 3T3 cytotox: 45; 3T3 cytotox 2: 74

What do the screens show for `O=C(NC[C@H]1CC[C@H]2[C@H](CN2C(=O)CN2CCOCC2)O1)NC1CCCCC1`?
Pf Dd2 inh: inactive; C diff HTS: inactive

Results for CCCNC(=O)C[C@H]1C[C@@H]2c3cc(NC(=O)Nc4ccc(OC)cc4)ccc3O[C@@H]2[C@@H](CO)O1 ?
Pf Dd2 inh: inactive; T cruzi growth-1: inactive; C diff HTS: inactive

Results for C/C=C/c1ccc2c(c1)O[C@H](CN(C)C(=O)c1cnccn1)[C@H](C)CN([C@@H](C)CO)S2(=O)=O ?
Pf Dd2 inh: inactive; C diff HTS: inactive

Results for C/C=C/c1ccc([C@H]2[C@@H](C#N)N(c3nc(CC)cs3)[C@H]2CO)cc1 ?
Pf Dd2 inh: inactive; T cruzi growth-1: 109; C diff HTS: inactive; T cruzi growth-2: 103; T cruzi growth-3: 111; 3T3 cytotox: inactive; 3T3 cytotox 2: inconclusive

Results for COc1ccc(C#Cc2ccc([C@@H]3[C@H]4CN(C(C)=O)CC(=O)N4[C@H]3CO)cc2)cc1 ?
Pf Dd2 inh: inactive; C diff HTS: inactive

How did C[C@H](NC(=O)[C@H]1[C@H](CO)[C@H]2Cn3c(cccc3=O)[C@@H]1N2C(=O)C1CC1)c1ccccc1 do in these assays?
Pf Dd2 inh: inactive; T cruzi growth-1: 101; C diff HTS: inactive; T cruzi growth-2: inactive; T cruzi growth-3: inactive; 3T3 cytotox: inactive; 3T3 cytotox 2: inactive

How did C[C@H]1CN([C@@H](C)CO)S(=O)(=O)c2ccc(-c3cccc(F)c3)cc2O[C@H]1CN(C)C(=O)Nc1cc(F)ccc1F do in these assays?
Pf Dd2 inh: inactive; T cruzi growth-1: 112.0; C diff HTS: inactive; T cruzi growth-2: 104.7; T cruzi growth-3: 102.3; 3T3 cytotox: 62.8; 3T3 cytotox 2: 42.2

Results for CNC[C@@H]1[C@H](c2ccccc2)[C@H](CO)N1C(=O)Nc1cccc(OC)c1 ?
Pf Dd2 inh: inactive; T cruzi growth-1: inactive; C diff HTS: inactive
